The list is not random: actives were taken first. Their share in the collection is about 1.4%.
E coli Lon inh = inhibits E. coli Lon protease; AID 602123; inhibition, % at 7.94 µM; hit rate 0.42% among 360,000; purified E. coli Lon protease, fluorescence polarization; in the data active means inhibition above about 13%, passing the limit was not always enough;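 further: 0% = enzyme with probe and DMSO and 100% = no enzyme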
GLD-1 TGE inh = GLD-1-TGE RNA interaction inhibition (C. elegans). inhibition, % at 5.96 µM. hit rate 0.44% among 320,000. Q17339. AID 2280. purified GLD-1 + fluorescein TGE RNA, fluorescence polarization;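 active means percent inhibition above a per-plate cutoff, the plate mean of test compounds plus 3 SD, cut at about 30% in these data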;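 further: 0% = DMSO wells with GLD-1 and probe and 100% = wells lacking GLD-1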
Target sequence (Q17339 whole entry, looked up): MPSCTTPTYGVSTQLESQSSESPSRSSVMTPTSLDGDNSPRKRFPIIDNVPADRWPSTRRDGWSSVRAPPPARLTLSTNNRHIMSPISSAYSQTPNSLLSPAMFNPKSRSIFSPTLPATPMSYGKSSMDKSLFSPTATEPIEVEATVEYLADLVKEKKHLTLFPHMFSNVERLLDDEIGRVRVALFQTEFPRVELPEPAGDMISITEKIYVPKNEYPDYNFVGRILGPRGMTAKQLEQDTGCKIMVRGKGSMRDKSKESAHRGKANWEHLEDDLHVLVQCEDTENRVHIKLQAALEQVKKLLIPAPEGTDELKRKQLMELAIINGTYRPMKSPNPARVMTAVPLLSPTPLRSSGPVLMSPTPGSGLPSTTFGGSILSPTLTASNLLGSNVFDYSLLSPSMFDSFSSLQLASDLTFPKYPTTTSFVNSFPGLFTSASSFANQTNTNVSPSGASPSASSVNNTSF
Bcl-xL primary = inhibitors of human Bcl-xL; Q07817; hit rate 0.7% among 320,000; inhibition, % at 10.9 µM; GST-Bcl-xL / FITC-Bim BH3 peptide fluorescence polarization;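 active means inhibition above the mean of all tested compounds plus 3 SD, cutoff set per campaign, cut at about 30% in these data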;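 further: 0% = DMSO wells and 100% = unlabeled Bim-BH3 peptide competitor; inhibitors lower millipolarization by displacing the labeled peptide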
MCL1-BIM inh = disrupts human MCL1 binding to BIM-BH3 peptide; inhibition, % at 10.9 µM; GST-MCL1 / FITC-Bim-BH3 fluorescence polarization; AID 2057; Q07820; hit rate 0.68% among 320,000;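 active means inhibition above the mean inhibition of all tested compounds plus 3 SD, set per campaign, cut at about 40% in these data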;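 further: 0% = DMSO wells and 100% = unlabeled Bim-BH3 peptide control; higher means more loss of mP so more displacement of Bim peptide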
MEX-5 binding = C. elegans MEX-5 TCR-2 RNA binding activity. Q9XUB2. MEX-5/FITC-TCR2 RNA binding, fluorescence polarization; hits give low values. activity score (negative = inhibition of binding), % at 10 µM. hit rate 0.38% among 300,000. AID 1832;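 active means inhibition past about -25% in most replicates, and total fluorescence under double the plate's negative control median, limit read from the data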;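 further: 0% = DMSO and -100% = 5 µM competing unlabeled TCR2 RNA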
* = called active by the depositor; ? = inconclusive; · = no result shown.

SMILES	E coli Lon inh	GLD-1 TGE inh	Bcl-xL primary	MCL1-BIM inh	MEX-5 binding
CCc1ccc(/C=C2/SC(=S)N(CCC(=O)Nc3ccc(C(=O)O)cc3)C2=O)cc1	-3	-4	189*	-2	-8
O=C(O)c1ccccc1Nc1cc(Cl)c2nonc2c1[N+](=O)[O-]	1	4	16	15	-3
O=C(Nc1ccc(Cl)cc1)Nc1cccc2nsnc12	2	4	48*	5	-5
CCN(CC)c1ccc(/C=c2/sc3nnc(-c4ccccc4C)n3c2=O)cc1	-109	-69	-52	-82	-63*
Fc1ccc(-c2ccc3nccn3c2)cc1Cl	-9	·	·	·	·
CSCCC(NC(=O)COc1ccccc1)C(=O)N(C)Cc1c(F)cccc1Cl (stereo unspecified)	-9	·	·	·	·
COc1ccc(N2CCN(CCNC(=O)CCC(=O)NNc3nc4ccccc4c4nc(C)nn34)CC2)cc1	-14	5	3	-1	2
CC(C)=CCOc1ccc([C@@H]2COc3c(ccc4c3C=CC(C)(C)O4)C2)c(O)c1	3	11	-2	3	-1
O=C(Nc1ccccc1)c1nn(-c2ccccc2)c(=O)cc1C(F)(F)F	-2	-1	4	4	-30*
Cc1nc(N2CCN(Cc3ccccc3)CC2)c(C#N)c2c1COC(C)(C)C2	10	8	26	24	-34*
CCOc1ccc(/C=C/C2=Cc3c(sc(NC(=O)CSc4n[nH]c(N)n4)c3C#N)C(C)(C)C2)cc1	-70	31*	-14	-55	1
Cc1cnc(CNC(=O)c2ccc3nc([C@@H]4O[C@H](CO)[C@H](O)[C@H](O)[C@H]4O)[nH]c3c2)cn1	-6	·	·	·	·
CCCNC(=O)C1(C)CCN(Cc2cc(C(F)(F)F)ccc2Cl)C1 (stereo unspecified)	-12	·	·	·	·
CSc1nc(=S)c2[nH]c(=S)[nH]c2[nH]1	1	·	·	·	-99*
COc1cccc(-n2c([S-])c(C(=O)Nc3ccc(S(=O)(=O)N4CCOCC4)cc3)[n+]3cc(C(N)=O)ccc23)c1	12	23	36*	35	-2
CCOC(=O)CN=C1CC(C)(C)CC2=C1Sc1ncnc(N(C)C)c1N2	6	14	38*	29	-21
CCOCCCNC(=O)C(NC(=O)CNC(C)=O)c1ccc(Cl)cc1 (stereo unspecified)	-2	0	3	2	-3
CSCC(C)N1CCC(N2CCC(C(=O)NCc3ccccn3)CC2)CC1 (stereo unspecified)	-12	18	33*	40*	?
COc1ccccc1OCC(=O)Nc1sc2c(c1C(N)=O)CCC2	-10	-1	·	·	·
CCc1nc2ccc(C(=O)Nc3cccc(OCC(=O)N(C)C)c3)cn2c1N(C)Cc1ccc(OC)cc1	-16	·	·	·	·
OCCCc1nc2n(n1)C(c1ccccc1Cl)C=C(c1cccs1)N2 (stereo unspecified)	-52	30	37*	42*	-15
Cc1ccccc1S(=O)(=O)NC(=O)C1(C)CCN1C(=O)c1cccc(F)c1 (stereo unspecified)	0	·	·	·	·
CCCSc1nnc2nc3c(nn12)c1ccccc1n3C	-2	5	9	2	-35*
Cc1nc2c3ccccc3nc(NNC(=O)CCC(=O)N3CCCC(C)C3)n2n1 (stereo unspecified)	-11	2	-1	1	-27*
N#Cc1c(N)nc2c3c(sc(=N)c2c1N)NC(=O)CC3c1c(F)cccc1Cl (stereo unspecified)	-14	5	18	18	-1
SMILES	E coli Lon inh	GLD-1 TGE inh	Bcl-xL primary	MCL1-BIM inh	MEX-5 binding
Cc1ccc(S(=O)(=O)NNC(=S)NC(=O)c2ccc([N+](=O)[O-])cc2)cc1	5	0	15	17	-31*
CCOC(=O)N1CCN(Cc2ccccc2Cl)CC1	-5	87*	-2	-5	·
Cc1c(S(=O)(=O)c2ccccn2)c(N)n(Cc2ccccc2Cl)c1C	-22	11	21	26	-4
CCN1CCN(Cc2ccc(NC(=O)c3ccc(C)c(/C=C/c4cnc(Nc5cc(N6CCNCC6)nc(C)n5)cn4)c3)cc2C(F)(F)F)CC1	-151	-148	38*	17	27
CCn1c(C)nc2cc(N)ccc21	-13	-1	3	7	-51*
O=C1c2ccccc2C(=O)N1CCC#C/C=C1\c2ccccc2C(=O)N1c1ccccc1	-4	·	·	·	·
CCOc1ccc2[nH]c3ncccc3c(=O)c2c1	26	26	42*	52*	-13
COC(=O)C[C@H]1C[C@H]2c3cc(NC(=O)Nc4ccc(F)cc4)ccc3O[C@H]2[C@@H](CO)O1	-10	·	·	·	·
O=C(NNC(=O)c1cc(Cl)ccc1[N+](=O)[O-])c1csc(N2CCOCC2)n1	-16	6	2	0	-31*
Cc1nc(S/C(=C\c2ccc(OCc3ccccc3Cl)cc2)C(=O)O)n[nH]1	-3	8	4	7	·
CCc1nc2c(OCc3ccc(OC(F)F)cc3)cccn2c1N(C)C(=O)c1ccco1	-1	·	·	·	·
Cc1ccc(S(=O)(=O)N2C[C@H]3n4c(=O)ccc(=O)n4C[C@H](OC(=O)NCc4ccccc4F)[C@@]3(O)C2)cc1	-1	·	·	·	·
COc1cc(C(c2c(C(=O)O)[nH]c3ccccc23)c2c(C(=O)O)[nH]c3ccccc23)ccc1OCc1ccccc1	1	0	3	68*	?
COCCn1c(=S)[nH]c2ccc(N(C)C)cc2c1=O	14	17	32*	31	-2
Cc1nc2c3ccccc3nc(NNC(=O)CCC(=O)NC(C)C)n2n1	-6	1	5	5	-42*
CCN(CC)c1ccc(/C=c2\sc3nnc(-c4ccccc4Cl)n3c2=O)cc1	-210	-74	-117	-176	?
CC(CCc1ccccc1)NC(=O)C1CCN(C(=O)c2sccc2-n2cccc2)CC1 (stereo unspecified)	-3	2	72*	-3	2
CCc1nc2c(OCc3ccc(F)c(F)c3)cccn2c1N(C)C(=O)c1ccc(C)cc1	0	·	·	·	·
Cc1cccc(C)c1NC(=O)C1c2ccccc2OCC(=O)N1C1CC1 (stereo unspecified)	6	·	·	·	·
COc1ccc(Cc2c(-c3ccc(F)cc3)nc3c(C)cc(Br)cn23)c(C)c1	-18	·	·	·	·
Cc1ccc(S(=O)(=O)N2C[C@H]3C(=O)C[C@@H](c4ccccc4)N(S(=O)(=O)c4ccccc4)[C@H]3C[C@H]2c2ccccc2)cc1	8	·	·	·	·
CC1(c2ccc3noc(-c4ccccc4)c3c2)OCCO1	-2	-5	3	-3	-1
COc1cc(C(=O)Nc2nc3ccccc3[nH]2)ccc1OC(F)F	5	1	73*	-6	2
O=C(c1ccc(Cl)cc1)[C@@H]1[C@@H]2C(=O)N(c3ccc(Cl)cc3)C(=O)[C@@H]2C2c3ccccc3C=NN21 (stereo partly specified)	1	-15	-13	-25	4
N#Cc1c(N)nc2c3c(sc(=N)c2c1N)NC(=O)CC3c1ccccc1 (stereo unspecified)	-18	0	47*	42*	-3
